# Hits are enriched below; roughly 18% of the tested compounds scored in any of these assays.
# IL1B secr inh: qHTS for Inhibitors of Inflammasome Signaling: IL-1-beta AlphaLISA Primary Screen; THP-1 LPS/ATP IL-1B secretion, AlphaLISA, 16 h; active compounds read low; activity change, % at 57.5 µM; actives 4.7% (n = 360,000); AID 743279, 2014; in the data active = activity change below about -50%; inconclusive = mostly about -30% to -49%; note: % is set by controls: 0 for no effect and ±100 for the full control effect
#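 Secreted IL-1B measured by AlphaLISA bead assay after 16 h compound exposure of THP-1 cells; compounds (final up to 57.5 uM) added 1 h before LPS (250 ng/mL) and ATP (1.25 mM) stimulation; lower signal means less secretion.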
# TDP1 cell noCPT: qHTS for Inhibitors of human tyrosyl-DNA phosphodiesterase 1 (TDP1): qHTS in cells in absence of CPT | DT40 Tdp1-/- hTDP1 cells, no CPT, ATP luminescence, 48 h | Potency, µM (highest dose often 46.2 µM), for the others: at the highest dose activity change, negative = growth inhibition, actives largely listed as inhibitors | actives 15% (n = 420,000); note: potency is the fitted concentration of half-maximal effect; % is set by controls: 0 for no effect and ±100 for the full control effect; nearly all actives have a fitted effect of over 55% in size
#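 Readout: luminescence from CellTiter-Glo after 30 min in the dark at RT. Cells: DT40 Tdp1-/- with stable hTDP1, 400/well. Exposure: compounds alone, ≥48 hr, 37 °C.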
# TGFb SMAD3 inh: qHTS for Inhibitors of TGF-b; actives 1.2% (n = 410,000); AID 588855, 2011; Potency, µM (top dose mostly 46.1 µM), without a hit: top-dose activity, negative = inhibition, most hits filed as inhibitors; HepG2 CAGA-GFP TGF-b/SMAD3 reporter, GFP fluorescence, 18 h; TGF-beta stimulated, 500 pg/mL final; note: potency is the fitted concentration of half-maximal effect; % is set by controls: 0 for no effect and ±100 for the full control effect; nearly all actives have a fitted effect of over 65% in size
#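 HEPG2 CAGA-GFP reporter cells (1000/well, DMEM with 1% FBS) received compounds, then recombinant TGF-beta at 500 pg/mL final for 18 hours at 37 degrees C. Per-cell GFP summed per well was normalised to unstimulated and stimulated DMSO controls before curve fitting.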
# HepG2 viability: qHTS for Inhibitors of TGF-b: Cytotox Counterscreen | Potency, µM (highest dose often 46.1 µM), for the others: top-dose activity change, negative = cytotoxicity, usual class: cytotoxic | HepG2 CAGA-GFP viability, ATP luminescence, 18 h | AID 588856, 2011 | actives 0.76% (n = 410,000); note: potency is the fitted concentration of half-maximal effect
#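 CellTiter-Glo luminescence gave cytotoxicity after 18 hours at 37 degrees C. The cells were HepG2 CAGA-GFP in 1% FBS DMEM, stimulated with 500 pg/mL TGF-beta after compound addition. %Activity was normalised to no-cell wells (complete cell-killing) and DMSO (no toxicity), and curves were fitted and classified.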
# TDP1 block: qHTS Assay for Inhibitors of Tyrosyl-DNA Phosphodiesterase (TDP1); Tyrosyl-DNA phosphodiesterase 1 (Homo sapiens), Q9NUW8; recombinant TDP1, AlphaScreen DNA substrate cleavage; Potency, µM (series often up to 130 µM), for inactives: at the top dose activity change, negative = inhibition, actives largely listed as inhibitors; actives 0.28% (n = 350,000); AID 485290, 2010; note: potency is the fitted concentration of half-maximal effect; % is set by controls: 0 for no effect and ±100 for the full control effect; nearly all actives have a fitted effect of over 40% in size
# Target sequence (Q9NUW8 whole entry, looked up): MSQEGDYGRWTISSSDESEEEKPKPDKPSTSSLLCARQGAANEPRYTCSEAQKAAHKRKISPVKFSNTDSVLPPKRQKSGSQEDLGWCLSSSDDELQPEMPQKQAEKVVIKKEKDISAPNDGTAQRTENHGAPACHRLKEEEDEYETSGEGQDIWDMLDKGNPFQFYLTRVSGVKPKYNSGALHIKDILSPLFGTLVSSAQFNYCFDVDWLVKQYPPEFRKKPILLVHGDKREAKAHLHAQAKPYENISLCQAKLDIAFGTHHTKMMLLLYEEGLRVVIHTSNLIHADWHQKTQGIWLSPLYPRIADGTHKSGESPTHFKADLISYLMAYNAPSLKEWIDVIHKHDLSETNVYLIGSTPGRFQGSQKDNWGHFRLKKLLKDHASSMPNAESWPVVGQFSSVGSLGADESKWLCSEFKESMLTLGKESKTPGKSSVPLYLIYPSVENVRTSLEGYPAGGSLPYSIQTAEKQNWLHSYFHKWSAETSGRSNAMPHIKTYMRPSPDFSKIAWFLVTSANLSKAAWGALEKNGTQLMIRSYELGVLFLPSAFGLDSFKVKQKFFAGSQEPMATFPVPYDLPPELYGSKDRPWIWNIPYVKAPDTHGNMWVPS
#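 Recombinant E. coli-expressed Tdp1 (1 nM) preincubated with compound 15 min at RT, then 5'-biotin/3'-phosphotyrosine-FITC DNA substrate (15 nM) added for 5 min. AlphaScreen beads (10 ug/ml) added, 10 min RT; tyrosine-FITC cleavage read as signal loss.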
# DT40 TDP1 CPT: qHTS for Inhibitors of human tyrosyl-DNA phosphodiesterase 1 (TDP1): qHTS in cells in presence of CPT; chicken DT40 Tdp1-/-;hTDP1 cells + 20 nM CPT, ATP luminescence, 48 h; Potency, µM (series often up to 46.2 µM), inactives show at the top dose activity change, negative = growth inhibition, actives largely listed as inhibitors; actives 12% (n = 420,000); AID 686979, 2013; note: potency is the fitted concentration of half-maximal effect; % is set by controls: 0 for no effect and ±100 for the full control effect; nearly all actives have a fitted effect of over 55% in size
#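 Chicken DT40 Tdp1-/- cells stably complemented with human TDP1 were seeded at 400 cells/well in medium containing 20 nM camptothecin, exposed to pin-transferred compounds, and grown at 37 °C for at least 48 hr. Viability was read as ATP luminescence.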
# * marks the source's active call; other numbers are inactive results; ? = inconclusive; . = no result shown; [ ] = another dose, or the depositor's remark. Unless noted, calls come from the whole dose curve; as a rule, active = well fitted curve in the direction sought with a large enough effect; inconclusive = small, poorly fitted or top-dose-only effect, or another doubt; inactive = no such curve, though single readings can be large; an effect the other way counts as inactive or inconclusive.
SMILES,IL1B secr inh,TDP1 cell noCPT,TGFb SMAD3 inh,HepG2 viability,TDP1 block,DT40 TDP1 CPT
O=C(Cc1cccs1)N/N=C\c1ccc([N+](=O)[O-])s1,7,21µM*,?,-15%,7%,8.2µM*
CCN(CC)C(=S)SC1CCCCN(C(=O)c2ccccc2)C1=O (centres undefined),-3,-2%,1%,-1%,-4%,18µM*
COC(=O)c1cn(C(=O)c2ccc(C)cc2)c2ccccc12,-1,16µM*,26%,21%,-5%,18µM*
Cc1cccc(N2CCN(C(=O)c3cnn(-c4ccccc4Cl)c3C3CCN(C(=O)OC(C)(C)C)CC3)CC2C)c1 (centres undefined),.,13µM*,6%,-1%,3%,?
O=C(Nc1cccc(NC(=O)c2ccc(-c3cccc(Br)c3)o2)c1)c1ccco1,-59*,11µM*,-21%,7%,4%,16µM*
CCOC(=O)C1(C)CCN1C(=O)c1oc2ccccc2c1C (centres undefined),40,?,6%,-17%,.,?
CC(=O)Oc1ccc(C(=O)Nc2cccc(C(=O)c3cccc(NC(=O)c4ccc(OC(C)=O)cc4)c3)c2)cc1,11,23µM*,?,-2%,.,?
O=C1C[C@@H](c2ccc(O)c(O)c2)Oc2cc(O[C@H]3O[C@@H](CO)[C@H](O)[C@@H](O)[C@@H]3O)cc(O)c21,.,.,.,.,-2%,.
CCOC(=O)c1oc2cccc(OCC(O)CNC(C)C)c2c1C (centres undefined),-50*,?,20%,-33%,-2%,21µM*
O=C(c1cccn1-c1nnc(N2CCCC2)s1)N1CCN(c2ccc(F)cc2)CC1,.,18µM*,?,-27%,8%,16µM*
N#Cc1ccc(C(=O)OCC(=O)Nc2cccc(S(=O)(=O)NC3=NCCC3)c2)cc1,-4,4%,3%,7%,-5%,-3%
CC(C)(O)C#Cc1ccc(CN2CCc3nnc(CNC(=O)c4cccc(F)c4)n3CC2)cc1,.,-27%,.,.,.,8%
CCCCN(C(=O)c1ccc(C#N)cc1)c1c(N)n(CCC)c(=O)[nH]c1=O,-11,?,-11%,-4%,18%,-14%
O=C1CC(c2ccco2)CC(O)=C1C=Nc1cc(Cl)ccc1Cl (centres undefined),12,-8%,1%,4%,-11%,-18%
COc1ccc(CC(=O)Nc2nc3c(s2)CCCC3)cc1,.,?,0%,-11%,5%,?
Cc1cccc(Nc2nc(N)nc(CN3CCC(C(N)=O)CC3)n2)c1C,8,-20%,-4%,17%,5%,0%
N#C/C(=C/c1cn(-c2ccccc2)nc1-c1cccc(S(=O)(=O)N2CCCC2)c1)C(=O)NCc1ccco1,-2,12µM*,-7%,-14%,4%,13µM*
O=[N+]([O-])c1ccc2nc(NN=Cc3ccc(O)cc3)sc2c1,-96*,?,-17%,-13%,.,29µM*
NC(=O)C1=NOC(CNc2ncc(C(F)(F)F)cc2Cl)C1 (centres undefined),15,-25%,-8%,-10%,2%,0%
CCOC(=O)CC1(C)N(S(=O)(=O)c2ccc(C)cc2)c2ccccc2N1S(=O)(=O)c1ccc(C)cc1,2,15µM*,.,.,.,?
COC(=O)N/N=C/c1cn(CCOc2cccc(OC)c2)c2ccccc12,-8,21µM*,?,-47%,.,?
CCOC(=O)c1sc2nccc(N(C)C)c2c1N=CNOCc1c(F)cccc1Cl,-3,23µM*,?,-4%,.,?
O=C(/C=C\c1ccc(-c2cccc([N+](=O)[O-])c2)o1)N1CCOCC1,-24,23µM*,6%,5%,-3%,?
CCCCS(=O)(=O)c1nc(-c2ccc(Br)cc2)cc(-c2ccccc2)c1C#N,.,2.6µM*,?,-83%,-1%[12.3 µM],3.7µM*
COc1ccc(CNC(=O)CC2C[C@H](C(=O)N3CCOCC3)[C@@]3(C)c4[nH]c5ccccc5c4CCN3C2=O)cc1OC (some centres undefined),-3,-15%,-16%,-26%,2%,-22%
SMILES,IL1B secr inh,TDP1 cell noCPT,TGFb SMAD3 inh,HepG2 viability,TDP1 block,DT40 TDP1 CPT
Cc1ccc(C23CC4CC(CC(CN)(C4)C2)C3)cc1,-95*,10µM*,?,-87%,-3%,6.5µM*
Cc1ccc(NC(=O)C(=O)NCCN2CCN(C(=O)C(c3ccccc3)c3ccccc3)CC2)cc1,?,18µM*,-2%,2%,2%,18µM*
COc1ccc(-c2cn3c(n2)sc2cc(C(=O)Nc4ccc(F)cc4Cl)ccc23)cc1,.,?,-2%,2%,-8%,?
Cc1ccc(C)c(N2CCN(C(=O)c3cccn3-c3nnc(N4CCCCC4)s3)CC2)c1,.,15µM*,?,-37%,0%,?
COc1ccc(-c2csc3ncnc(Nc4ccc(OC)cc4OC)c23)cc1,.,?,30%,-31%,-1%,4.1µM*
CN1CCC[C@H]1CCNC(=O)c1c(-c2ccsc2)sc2ccccc12,-21,1%,?,-3%,0%,-2%
O=C(CSC1=NCCS1)N1CCN(c2ccc(Cl)cc2)CC1,-77*,?,-15%,-18%,1%,?
O=C(NCCO)C(=O)Nc1c2c(nn1-c1ccc(F)cc1)CSC2,.,-2%,9%,0%,8%,-7%
CCC(=O)N1CCN(c2ccc(Cl)cc2NC(=O)c2cccc([N+](=O)[O-])c2)CC1,30,?,-1%,-4%,0%,?

# Compound activity as filed in PubChem BioAssay.
